HCV inh – HCV inhibition; Huh7.5.1 HCVcc-Cre infection, luciferase reporter, 44 h; Potency, µM (titrated, usually from 41.8 µM), for the others: at the top dose activity change, negative = inhibition, usual class: inhibitors; 3.4% of 340,000 active; also: potency is read from the fitted curve at half-maximal effect; % is scaled to controls: 0 for no effect and ±100 for the full control effect
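Cells (1,000/well) were plated 4 h before compound, then infected with HCVcc-Cre virus (~0.5 moi). After 44 h further culture, infection was read as luciferase luminescence following a 15 min substrate incubation at room temperature.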
Pf growth 96h – P. falciparum growth inhibition at 96 hours. P. falciparum luciferase reporter growth, 96 h. 6.9% of 320,000 active. Potency, µM (series often up to 28.7 µM), inactives show at the highest dose activity change, negative = inhibition, hits mostly inhibitors. AID 504834; also: potency is read from the fitted curve at half-maximal effect; % is scaled to controls: 0 for no effect and ±100 for the full control effect
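Readout is luminescence from an integrated firefly luciferase in P. falciparum. Red cells, 2% hematocrit and 0.05% parasitemia final, were cultured with compound through two parasite generations (96 hours) at 37 C, 5% CO2.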
HCMV inh – inhibitors of human cytomegalovirus. HFF cells, HCMV-luciferase reporter, 72 h; stronger effect = lower value. activity change, negative = inhibition, % at 57.5 µM. 4.5% of 410,000 active. AID 1259415; in the data active = activity change below about -60%; inconclusive = no clear call, values can overlap the other calls; inactive = above about -39%; also: % is scaled to controls: 0 for no effect and ±100 for the full control effect
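Two compound doses tested in HFFs infected with HCMV-luciferase, MOI 1 PFU/cell, 72 h at 37C. Lysate luminescence read with OneGlo; data normalized against buffer-only and 10uM Salinomycin inhibitor controls.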
Pf growth 48h – P. falciparum growth inhibition at 48 hours (one generation); P. falciparum luciferase growth in erythrocytes, 48 h; Potency, µM (series often up to 28.7 µM), without a hit: at the highest dose activity change, negative = inhibition, hits mostly inhibitors; 5.9% of 310,000 active; also: potency is read from the fitted curve at half-maximal effect; % is scaled to controls: 0 for no effect and ±100 for the full control effect
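First compound was added to culture medium, then infected red cells at 0.1% parasitemia and 2% hematocrit (final). After incubation at 37 C under 5% CO2, luciferase detection reagent was dispensed and light output recorded.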
Shiga toxin inh – inhibitors of Shiga toxin in Vero cells. Vero cells, Shiga toxin protein synthesis inhibition reporter. inhibition, % at 38.7 µM. 9.2% of 290,000 active. AID 2315; in the data active = inhibition mostly above about 28%, no sharp cut-off; inactive = mostly below about 43%; also: 0% is about no effect
CHX counter – counter-screen for Shiga toxin inhibitors: cycloheximide protein synthesis inhibition; cell reporter, cycloheximide protein synthesis inhibition counterscreen; max response, %; 12% of 300,000 active; AID 2314; in the data active = max response mostly above about 13%, no sharp cut-off; inactive = mostly below about 14%; also: read at 38.3 µM for the half of the compounds with a filed dose; 0% is about no effect
* marks the source's active call; other numbers are inactive results; ? = inconclusive; / = no result given; [ ] = remark or other dose. Hits are enriched below; roughly 21% of the tested compounds scored in any of these assays. Unless noted, calls follow the shape of the dose curve; as a rule, active = well fitted inhibition curve with a large enough effect; inconclusive = small, poorly fitted or top-dose-only effect, or another doubt; inactive = no such curve, though single readings can be large or run the other way.

SMILES	HCV inh	Pf growth 96h	HCMV inh	Pf growth 48h	Shiga toxin inh	CHX counter
O=C(C[n+]1ccccc1)c1ccc(Cl)cc1	10%	8%	/	15%	2	0
O=C(O)CCSc1nc2ccccc2s1	0%	1%	-82*	-24%	-8	-8
CSc1nc(C)cc(OCCNS(=O)(=O)c2cc(C)ccc2C)n1	22µM*	?	-8	-14%	-17	-1
C/C(=N\NC(=O)c1ccco1)c1ccc(C(=O)O)s1	6%	-13%	-3	1%	80*	50*
COc1cccc(C(=O)NCCS(=O)(=O)NCc2ccccn2)c1	4%	23%	15	15%	/	/
O=C(COc1ccccc1)Nc1nc2ccccc2[nH]1	-12%	120%	36	190%	65*	46*
Cc1c2cnn(CC(=O)NC(C)C)c(=O)c2c(C)n1Cc1ccccc1Cl	/	/	27	/	/	/
O=C(c1ccccc1)N1CC(=O)N2[C@H](CO)[C@@H](c3ccc(Br)cc3)[C@@H]2C1	/	/	-28	/	/	/
COc1ccc(NC(=O)c2cccnc2N2CCOCC2)cc1	6%	20%	25	24%	-4	-6
CCn1c(=N)n(CC(=O)c2ccc(Cl)c(Cl)c2)c2ccccc21	?	29%	98	?	74*	40*
Cc1ccc(NC(=S)NCc2ccc3[nH]c4c(c3c2)CCCC4)cc1	-35%	-64%	?	24%	-22	-2
CCOC(=O)CNC(=O)C1c2ccccc2Oc2ccccc21	16%	?	11	37%	1	-4
COc1cccc(-c2cc(C(=O)N3CCN(S(=O)(=O)c4ccc(Br)cc4)CC3)[nH]n2)c1	9%	13µM*	-24	-17%	25	1
CCN(CC)S(=O)(=O)c1ccc(N=Nc2c(C)[nH]n(C(N)=S)c2=O)cc1	5%	2%	59	-21%	73*	40*
Cc1cccc(N/C=C(\[N+](=O)[O-])S(=O)(=O)c2ccccc2)c1C	-8%	24%	24	12µM*	-2	2
Cc1cccc(N2C(=O)CSC23C(=O)N(CC(=O)Nc2cccc(Cl)c2)c2ccccc23)c1 (stereo not given)	/	/	19	/	/	/
CS(=O)(=O)c1ccc(S(=O)CC(=O)OCc2ccccc2)c([N+](=O)[O-])c1 (stereo not given)	?	?	-101*	-17%[5.75 µM]	17	11*
COc1ccccc1C(=O)N/C(=C\c1cn(S(=O)(=O)N(C)C)c2ccccc12)C(=O)NCCCn1ccnc1	/	/	7	/	/	/
COc1ccc(CN2CCc3nc(N4CCN(c5ccc(F)cc5)CC4)ncc3C2)c(OC)c1OC	/	/	-36	/	/	/
Cc1ccc2nc(N3C(=O)C(O)=C(C(=O)c4ccco4)C3c3ccc(O)cc3)sc2c1 (stereo not given)	/	?	52	-8%	35	16*
Cn1nccc1NC(=O)Nc1cccc([N+](=O)[O-])c1	4%	?	2	9%	-4	7
CC(=O)c1cccc(NC(=O)c2ccc(N(Cc3ccc(C)cc3)S(C)(=O)=O)cc2)c1	13µM*	?	-7	/	9	-1
COC(=O)Cn1c(=NC(=O)c2ccc3c(c2)OCCO3)sc2ccccc21	/	/	-16	/	/	/
CCOC(=O)Cc1csc(NC(=O)CSc2nnc(-c3ccncc3)o2)n1	?	16%	7	3%	3	-3
O=C(c1cccs1)N1CCC(Cc2ccccc2)CC1	9%	-23%	9	8.3µM*	15	-4
SMILES	HCV inh	Pf growth 96h	HCMV inh	Pf growth 48h	Shiga toxin inh	CHX counter
O=C(CCCc1ccccc1)N1CCc2ccccc21	-16%	?	87	/	109*	49*
O=S(=O)(NCCc1csc(-c2cccnc2)n1)c1ccc(Cl)s1	?	?	?	/	-13	-6
COc1ccc(-c2cc(C(F)(F)F)n3ncc(C(=O)NCc4ccco4)c3n2)cc1	?	0%	46	?	-20	5
CC(=O)c1ccc(NC(=O)c2noc(C(C)C)c2[N+](=O)[O-])cc1	-9%	10%	56	-31%	37	41*
CC(=O)n1nc(-c2ccc(C)cc2)nc1NCc1ccco1	0%	?	40	319%	101*	63*
CC(=O)c1ccc(OCC(O)CNCc2ccc3c(c2)OCO3)cc1 (stereo not given)	-1%	-27%	18	2.6µM*	-4	1
CCc1nnc(NS(=O)(=O)c2ccc(N/C=C\C(=O)c3cccc(OC)c3)cc2)s1	22%	427%	-5	-18%	72*	32*
Cc1ccc(CNC(=O)Nc2nnc([C@@H]3C[C@H](O)[C@@H](CO)O3)s2)cc1	/	/	0	/	/	/
Cc1ccc(Nc2nnc(C)c3ccccc23)c(C)c1	18%	/	-34	/	/	/
CCC(=O)Nc1ccccc1-c1nc2ccccc2n(C(C)C(=O)Nc2cccc(Cl)c2C)c1=O (stereo not given)	/	/	-12	/	/	/
COc1ccc(C(=O)c2c(C)oc3ccc(O)cc23)cc1	-15%	16%	?	38%	32*	29*
O=C(COC(=O)c1ccccc1SCC(=O)N1CCCC1)Nc1ccccc1	-4%	?	14	112%	43	17*
CC1(C)CC(=O)c2cc(-c3nc(-c4ccc(Cl)cc4)cs3)c(=O)n(-c3ccc(F)cc3)c2C1	/	/	-6	/	/	/
COc1ccccc1-c1coc2c(CN3CCCCC3C)c(O)ccc2c1=O (stereo not given)	21%	?	-4	?	/	-1
COc1cc(N2CCC(O)CC2)ccc1Nc1cc(Nc2ccccc2S(=O)(=O)C(C)C)c2cc[nH]c2n1	/	/	-36	/	/	/
COc1cccc(NC(=O)CN(C)C(=O)c2ccccc2-c2nc3ccccc3s2)c1	0%	?	2	-4%	/	/
COCCCNc1ncnc2onc(-c3ccc(F)cc3)c12	/	/	-12	/	/	/
O=C(NO)c1ccccc1O	-1%[8.37 µM]	-17%	-17	?	14	-3
CCOc1ccccc1C1c2[nH]c3ccccc3c2C[C@H]2C(=O)N(C3CCN(Cc4ccccc4)CC3)CC(=O)N12 (stereo not given in full)	?	0.74µM*	?	0.93µM*	21	7
CN(C)C(=O)CCC(=O)N(C)CC1CCCN(CCc2ccc(F)cc2)C1 (stereo not given)	11%	?	-12	23%	1	-2
Cc1nnc(SCC(=O)NC2CCCC2)n1C(C)C	13%	1%	10	19%	-38	20*
C=CCNC(=O)Nc1ccc(F)c(Cl)c1	-5%	-13%	-94*	0%	19	3
Cc1noc(C)c1COC(=O)c1ccc(-c2nc3ccccc3s2)s1	-13%	?	50	97%	73*	18*
O=C(c1ccc(N2CCOCC2)c([N+](=O)[O-])c1)N1CCCCC1	5%	36%	-13	9%	-4	-2

Screening data: PubChem BioAssay, National Center for Advancing Translational Sciences (NCATS)
